For 34 molecules, Potency results are on record in PubChem BioAssay (Tox21).

“And” between values parts separate entries of the source, which are not always exact repeats. Equal entries are not always repeated. Records with an inconclusive call do not appear. Some compounds were tested as several samples or in several runs, with calls that do not always agree. The source made the active and inactive calls. Unless noted, calls come from the whole dose curve; as a rule, active = well fitted curve in the direction sought with a large enough effect in the repeat runs; inconclusive = weak or mixed curves; inactive = no such curve, though single readings can be large; an effect the other way counts as inactive or inconclusive.

Assay [1] deals with Acetylcholinesterase (Homo sapiens) (UniProt P22303). The assay is described as follows: Acetylcholinesterase (AChE) small molecule antagonists: fluorescence cell-based qHTS assay (AID 1347398; calls by dose curve; note: nearly all actives have a fitted effect of over 50% in size; note: potency is the fitted concentration of half-maximal effect). To be noted: Potency: AChE activity. In short, it runs like this:
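Human SH-SY5Y cells were plated overnight at 37 C, exposed to compound for 30 min at 37 C, 5% CO2, then given acetylthiocholine plus Thiolite Green for 40 min at room temperature; thiocholine fluorescence (Ex/Em 490/520 nm) reports endogenous AChE activity.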

For assay [2] the target is unchanged. The assay is described as follows: Acetylcholinesterase (AChE) small molecule antagonists: enzyme-based qHTS assay with human liver microsomes (AID 1347399; calls by dose curve; note: nearly all actives have a fitted effect of over 60% in size; note: potency is the fitted concentration of half-maximal effect). The settings on record: Potency: qHTS inhibition. The gist of the method:
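Recombinant human AChE (50 mU/mL in the enzyme mix) and human liver microsomes (0.25 mg/mL final) were preincubated with compound and NADPH (0.25 mg/mL final) for 30 min at 37 C. Acetylthiocholine/DTNB was then added; thiocholine was read colorimetrically after 10 min at room temperature.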

Assay [3] addresses Cytochrome P450 2D6 (Homo sapiens) (UniProt P10635). In words: Cytochrome P450 Family 2 Subfamily D Member 6 (CYP2D6) small molecule antagonists: luciferase reporter qHTS assay (AID 1671196). Note: nearly all actives have a fitted effect of over 50% in size. Note: potency is the fitted concentration of half-maximal effect. The gist of the method: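 Read-out is luminescence from luciferin formed by CYP2D6 turnover of a proluciferin substrate, recorded as relative luminescence units. Reactions ran 1 h at room temperature after NADPH regeneration solution was added.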

Assay [4] concerns the target Cytochrome P450 2C9 (Homo sapiens) (UniProt P11712). In words: Cytochrome P450 Family 2 Subfamily C Member 9 (CYP2C9) small molecule antagonists: luciferase reporter qHTS assay (AID 1671198). Note: nearly all actives have a fitted effect of over 50% in size. Note: potency is the fitted concentration of half-maximal effect. The gist of the method:
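CYP2C9 activity was measured with a P450-Glo proluciferin substrate. Enzyme–substrate mix was held with compound for 10 min at room temperature, then NADPH regeneration solution was added for 1 h at 37C. Luciferin product was read as luminescence.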

Assay [5] deals with Voltage-gated inwardly rectifying potassium channel KCNH2 (Homo sapiens) (UniProt Q12809). The assay is described as follows: Human Ether-a-go-go-Related Gene (hERG) channel small molecule antagonists: fluorescence cell-based qHTS assay (AID 1671200). Note: nearly all actives have a fitted effect of over 50% in size. Note: potency is the fitted concentration of half-maximal effect. In short, it runs like this: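 Fluorescence at 540 nm emission (480 nm excitation) was recorded kinetically for 2 min at 1-second intervals once the thallium-containing stimulus reached cells previously loaded with FluxOR II dye.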
A general note: Block of hERG is tested as a sign of cardiac risk.

The target in assay [6] is Cytochrome P450 3A4 (Homo sapiens) (UniProt P08684). The assay is described as follows: Cytochrome P450 Family 3 Subfamily A Member 4 (CYP3A4) small molecule antagonists: luciferase reporter qHTS assay (AID 1671201). Note: nearly all actives have a fitted effect of over 50% in size. Note: potency is the fitted concentration of half-maximal effect. In short, it runs like this: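 qHTS, 1536-well. CYP3A4 + proluciferin substrate, cpd 10 min RT → NADPH regen 1 h RT → detection reagent 20 min → luminescence (RLU). Ketoconazole positive control.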
A general note: A reporter such as luciferase makes a cellular process visible.

The target of assay [7] is Cytochrome P450 2C19 (Homo sapiens) (UniProt P33261). In words: Cytochrome P450 Family 2 Subfamily C Member 19 (CYP2C19) small molecule antagonists: luciferase reporter qHTS assay (AID 1671197). Note: nearly all actives have a fitted effect of over 65% in size. Note: potency is the fitted concentration of half-maximal effect. The gist of the method: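 P450-Glo CYP2C19 screening system; proluciferin substrate; DMSO compound stocks; 10 min RT preincubation; NADPH regeneration, 1 h at 37C; luciferin detection reagent, 20 min RT; luminescence as RLU.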

For assay [8], the target named is Cytochrome P450 1A2 (Homo sapiens) (UniProt P05177). In words: Cytochrome P450 Family 1 Subfamily A Member 2 (CYP1A2) small molecule antagonists: luciferase reporter qHTS assay (AID 1671199). Note: nearly all actives have a fitted effect of over 50% in size. Note: potency is the fitted concentration of half-maximal effect. In short, it runs like this:
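P450-Glo CYP1A2, 1536-well qHTS: enzyme/proluciferin substrate + cpd (DMSO), 10 min RT; NADPH regen, 1 h RT; detection reagent, 20 min; luminescence, RLU.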

Assay [9] addresses Acetylcholinesterase (Homo sapiens) (UniProt P22303). The assay is described as follows: Acetylcholinesterase (AChE) small molecule antagonists: enzyme-based qHTS assay (AID 1347397; calls by dose curve; note: nearly all actives have a fitted effect of over 55% in size). To be noted: Potency: AChE enzyme activity inhibition. In short, it runs like this:
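Recombinant human AChE, dispensed at 50 mU/mL, was preincubated with Tox21 10K compounds or DMSO vehicle for 30 min at room temperature. DTNB plus acetylthiocholine was then added, and thiocholine was measured colorimetrically after a further 10 min.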
On the technique in general: qHTS replaces the single test concentration by a dilution series.

Cytochrome P450 1A2 (Homo sapiens), sequence (P05177 whole entry, looked up): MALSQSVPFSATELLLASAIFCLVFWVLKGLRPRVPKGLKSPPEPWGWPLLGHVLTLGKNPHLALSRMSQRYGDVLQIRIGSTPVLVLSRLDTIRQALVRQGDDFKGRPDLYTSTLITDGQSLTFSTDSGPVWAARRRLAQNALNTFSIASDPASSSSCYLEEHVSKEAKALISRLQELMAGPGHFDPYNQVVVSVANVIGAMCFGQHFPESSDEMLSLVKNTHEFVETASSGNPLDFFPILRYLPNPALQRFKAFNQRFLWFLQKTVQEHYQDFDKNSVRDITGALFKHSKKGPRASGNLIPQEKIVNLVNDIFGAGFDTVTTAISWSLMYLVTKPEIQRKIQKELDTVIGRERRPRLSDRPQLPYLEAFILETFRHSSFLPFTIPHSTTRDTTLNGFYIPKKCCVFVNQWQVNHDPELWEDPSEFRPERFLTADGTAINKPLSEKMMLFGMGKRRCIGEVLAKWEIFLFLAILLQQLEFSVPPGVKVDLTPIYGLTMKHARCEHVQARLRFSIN
Acetylcholinesterase (Homo sapiens), sequence (P22303 whole entry, looked up): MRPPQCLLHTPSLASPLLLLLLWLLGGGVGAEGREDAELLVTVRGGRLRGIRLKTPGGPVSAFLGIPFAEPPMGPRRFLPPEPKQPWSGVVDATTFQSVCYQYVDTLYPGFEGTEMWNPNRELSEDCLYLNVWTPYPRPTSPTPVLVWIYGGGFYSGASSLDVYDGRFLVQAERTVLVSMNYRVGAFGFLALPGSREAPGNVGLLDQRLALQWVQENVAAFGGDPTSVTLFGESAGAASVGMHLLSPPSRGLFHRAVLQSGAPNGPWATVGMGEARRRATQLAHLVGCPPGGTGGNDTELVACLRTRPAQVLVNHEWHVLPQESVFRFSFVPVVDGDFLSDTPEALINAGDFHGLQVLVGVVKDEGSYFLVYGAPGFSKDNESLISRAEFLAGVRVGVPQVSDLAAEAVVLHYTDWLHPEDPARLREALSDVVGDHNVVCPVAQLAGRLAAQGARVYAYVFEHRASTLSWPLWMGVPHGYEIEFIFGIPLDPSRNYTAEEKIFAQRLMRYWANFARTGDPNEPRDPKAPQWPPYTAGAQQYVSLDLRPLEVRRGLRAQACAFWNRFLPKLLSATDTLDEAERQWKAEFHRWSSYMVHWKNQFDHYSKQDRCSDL
Cytochrome P450 2C19 (Homo sapiens), sequence (P33261 whole entry, looked up): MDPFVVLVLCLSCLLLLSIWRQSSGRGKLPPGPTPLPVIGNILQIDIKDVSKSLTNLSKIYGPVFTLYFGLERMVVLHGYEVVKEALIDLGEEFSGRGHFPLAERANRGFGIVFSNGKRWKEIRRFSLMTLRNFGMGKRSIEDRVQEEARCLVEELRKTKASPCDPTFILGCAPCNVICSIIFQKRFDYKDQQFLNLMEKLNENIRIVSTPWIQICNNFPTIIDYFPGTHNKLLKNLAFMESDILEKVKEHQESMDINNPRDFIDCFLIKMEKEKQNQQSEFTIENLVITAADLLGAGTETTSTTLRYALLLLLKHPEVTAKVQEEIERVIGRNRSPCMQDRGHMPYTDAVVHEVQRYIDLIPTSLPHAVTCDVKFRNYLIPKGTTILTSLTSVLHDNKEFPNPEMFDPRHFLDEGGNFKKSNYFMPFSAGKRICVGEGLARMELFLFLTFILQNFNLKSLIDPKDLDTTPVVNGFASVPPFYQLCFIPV
Cytochrome P450 2D6 (Homo sapiens), sequence (P10635 whole entry, looked up): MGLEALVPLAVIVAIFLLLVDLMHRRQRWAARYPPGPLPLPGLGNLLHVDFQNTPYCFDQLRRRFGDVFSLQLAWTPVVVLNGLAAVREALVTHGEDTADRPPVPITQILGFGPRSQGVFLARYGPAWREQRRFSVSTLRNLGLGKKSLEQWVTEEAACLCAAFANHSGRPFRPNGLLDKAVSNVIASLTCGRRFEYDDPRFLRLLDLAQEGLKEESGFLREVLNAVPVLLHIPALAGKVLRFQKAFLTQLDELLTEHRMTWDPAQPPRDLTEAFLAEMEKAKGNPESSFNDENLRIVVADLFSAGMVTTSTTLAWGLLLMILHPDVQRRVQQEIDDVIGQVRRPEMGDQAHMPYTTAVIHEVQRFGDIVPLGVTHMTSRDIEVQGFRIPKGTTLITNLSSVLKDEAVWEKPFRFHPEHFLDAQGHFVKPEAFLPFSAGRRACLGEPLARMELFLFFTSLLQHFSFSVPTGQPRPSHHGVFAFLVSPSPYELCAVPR
Cytochrome P450 3A4 (Homo sapiens), sequence (P08684 whole entry, looked up): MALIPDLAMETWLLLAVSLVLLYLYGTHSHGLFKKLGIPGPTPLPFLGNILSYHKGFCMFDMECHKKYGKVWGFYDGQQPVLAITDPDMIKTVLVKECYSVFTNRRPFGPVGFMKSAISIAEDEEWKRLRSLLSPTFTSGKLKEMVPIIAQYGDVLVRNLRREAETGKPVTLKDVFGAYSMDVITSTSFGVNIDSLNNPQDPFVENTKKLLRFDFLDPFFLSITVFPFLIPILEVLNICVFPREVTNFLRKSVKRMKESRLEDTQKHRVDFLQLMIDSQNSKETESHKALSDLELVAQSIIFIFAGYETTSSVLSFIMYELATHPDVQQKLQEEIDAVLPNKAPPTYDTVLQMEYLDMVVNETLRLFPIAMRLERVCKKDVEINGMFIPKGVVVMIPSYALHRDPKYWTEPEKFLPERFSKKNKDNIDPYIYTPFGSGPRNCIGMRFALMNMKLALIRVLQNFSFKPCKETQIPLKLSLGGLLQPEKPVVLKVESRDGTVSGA
Cytochrome P450 2C9 (Homo sapiens), sequence (P11712 whole entry, looked up): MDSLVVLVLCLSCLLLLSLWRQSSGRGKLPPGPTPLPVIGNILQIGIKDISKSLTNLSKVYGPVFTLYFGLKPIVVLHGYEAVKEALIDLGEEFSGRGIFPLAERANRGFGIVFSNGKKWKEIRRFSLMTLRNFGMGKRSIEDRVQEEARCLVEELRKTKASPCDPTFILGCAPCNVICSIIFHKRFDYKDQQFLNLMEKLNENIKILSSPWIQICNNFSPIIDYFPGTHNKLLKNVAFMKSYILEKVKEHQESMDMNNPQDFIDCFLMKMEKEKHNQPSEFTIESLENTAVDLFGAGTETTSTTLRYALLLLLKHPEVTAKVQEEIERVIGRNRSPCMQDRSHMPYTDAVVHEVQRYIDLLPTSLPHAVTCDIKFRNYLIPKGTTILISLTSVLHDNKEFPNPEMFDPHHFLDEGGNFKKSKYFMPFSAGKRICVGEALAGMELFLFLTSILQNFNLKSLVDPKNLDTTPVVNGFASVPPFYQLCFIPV
Voltage-gated inwardly rectifying potassium channel KCNH2 (Homo sapiens), sequence (Q12809 whole entry, looked up): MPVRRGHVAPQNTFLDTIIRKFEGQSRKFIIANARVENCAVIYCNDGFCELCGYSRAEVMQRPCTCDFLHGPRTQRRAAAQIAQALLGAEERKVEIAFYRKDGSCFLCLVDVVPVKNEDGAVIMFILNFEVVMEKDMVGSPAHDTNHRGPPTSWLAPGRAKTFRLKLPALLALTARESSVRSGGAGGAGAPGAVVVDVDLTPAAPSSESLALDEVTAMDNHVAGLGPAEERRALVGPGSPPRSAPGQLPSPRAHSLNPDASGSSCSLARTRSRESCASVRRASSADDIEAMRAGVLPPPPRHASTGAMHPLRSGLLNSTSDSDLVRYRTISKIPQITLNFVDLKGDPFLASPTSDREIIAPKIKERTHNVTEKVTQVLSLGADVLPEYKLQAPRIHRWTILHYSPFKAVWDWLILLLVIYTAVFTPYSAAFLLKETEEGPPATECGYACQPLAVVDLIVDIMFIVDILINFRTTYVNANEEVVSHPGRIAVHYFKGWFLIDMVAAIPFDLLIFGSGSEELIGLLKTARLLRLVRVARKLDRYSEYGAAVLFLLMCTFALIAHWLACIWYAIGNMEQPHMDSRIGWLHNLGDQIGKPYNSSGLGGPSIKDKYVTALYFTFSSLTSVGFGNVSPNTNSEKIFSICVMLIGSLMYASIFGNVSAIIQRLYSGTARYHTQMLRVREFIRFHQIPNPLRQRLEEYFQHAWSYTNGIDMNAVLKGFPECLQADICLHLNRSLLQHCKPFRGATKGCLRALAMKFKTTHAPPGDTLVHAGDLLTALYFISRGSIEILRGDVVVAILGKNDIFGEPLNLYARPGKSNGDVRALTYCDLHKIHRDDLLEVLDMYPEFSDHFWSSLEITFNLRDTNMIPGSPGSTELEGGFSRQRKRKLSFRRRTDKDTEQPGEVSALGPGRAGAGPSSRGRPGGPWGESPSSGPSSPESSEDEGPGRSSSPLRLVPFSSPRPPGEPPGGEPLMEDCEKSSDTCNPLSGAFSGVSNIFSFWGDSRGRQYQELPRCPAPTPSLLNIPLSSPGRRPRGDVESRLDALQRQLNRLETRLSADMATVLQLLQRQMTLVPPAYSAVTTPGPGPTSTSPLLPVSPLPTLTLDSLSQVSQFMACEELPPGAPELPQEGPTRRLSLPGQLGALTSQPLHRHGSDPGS

Consider `Cc1cc(SCc2sc(-c3ccc(C(F)(F)F)c(F)c3)nc2C)ccc1OCC(=O)O`, for which the Potency result in assay [1], in assay [2], in assay [3], in assay [5] and in [6] was “inactive” throughout. Moreover, the Potency in assay [4] was 35.6 µM (active).
In the case of `CCOP(=S)(OCC)SCS(=O)(=O)C(C)(C)C`, the Potency in assay [2] was 8.94 µM (active); in [7] it was 1.78 µM (active); in assay [4] it was 5.64 µM (active); in [8], 44.8 µM (active); in assay [6], 2.83 µM (active). The Potency entry in assay [5] is “inactive”.
Regarding `N#CCCC(Br)(C#N)CBr` (centres undefined), the Potency entry in [1] and in [3] was “inactive” each time. Moreover, the Potency in [7] was 11.2 µM (active); in assay [4], 8.94 µM (active); in assay [8], 15.9 µM (active); in assay [5], 27.5 µM (active).
In the case of `CC(C)(C)OO`, the Potency entry in assay [9], in assay [3], in [7], in assay [4], in assay [5] and in assay [6] was “inactive” throughout.
On to `O=C(Nc1ccc2[nH]ccc2c1)c1cc2cc(F)ccc2n1Cc1cccc(F)c1`, for which the Potency entry in [9] and in assay [5] was “inactive” each time. Further, the Potency in assay [3] was 15.9 µM (active); in assay [7] it was 6.33 µM (active); in [4], 3.56 µM (active); in assay [6], 2.52 µM (active).
Take `CCCSP(=O)(OCC)SCCC`: the Potency result in assay [5] was “inactive”.
In the case of `CC(C)CCCCCCCOP(=O)(Oc1ccccc1)Oc1ccccc1`, the Potency entry in assay [9] was “inactive”. The values for the Potency in assay [7], in assay [4] and in [8] were 6.36 µM (active), 6.36 µM (active) and 28.4 µM (active), respectively.
As for `[Hg+2].[I-].[I-]`, the Potency in [1] was 28.3 µM (active); in assay [4], 0.564 µM (active); in assay [8], 3.56 µM (active); in assay [6] it was 2.24 µM (active). Moreover, the Potency result in assay [5] is “inactive”.
`CC(C)CBr`: the Potency entry in assay [9], in [3], in assay [4], in assay [8], in assay [5] and in [6] was “inactive” in each case.
As to `CCCCCCCCCCCCCCCC[n+]1ccccc1`, the Potency result in assay [2], in assay [7] and in [8] was “inactive” throughout.
Take `CC(C)CC(C)(c1ccc(O)cc1)c1ccc(O)cc1`: the Potency entry in [1], in assay [2], in assay [3] and in [8] was “inactive” each time. In addition, the Potency was 35.7 µM (active) and 22.4 µM (active) in [7]; 28.3 µM (active) and 17.8 µM (active) in [4]; 17.9 µM (active) and 31.7 µM (active) in [6].
As to `CC(=O)[O-].CC(=O)[O-].O.O.[Cd+2]`, the Potency result in [5] was “inactive”.
Turning to `CN(C)S(=O)(=O)N(SC(F)(Cl)Cl)c1ccccc1`, the Potency in assay [1] was 35.6 µM (active); in [2], 71 µM (active); in assay [7] it was 11.2 µM (active); in assay [4], 3.56 µM (active); in [8], 22.4 µM (active); in assay [5] it was 19.5 µM (active). Besides, in assay [6], the Potency result was “inactive”.
Regarding `CC(C)OC(=O)C(O)(c1ccc(Cl)cc1)c1ccc(Cl)cc1`, the Potency result in assay [9] was “inactive”. Also, the Potency in assay [3] is 31.7 µM (active); in assay [7], 2 µM (active); in [5] it was 21.9 µM (active).
On to `[Cd+2].[Cl-].[Cl-]`, for which the Potency entry in assay [5] is “inactive”.
In the case of `COc1cc(N)c(Cl)cc1C(=O)NC1CN2CCC1CC2` (centres undefined), the Potency in assay [3] is 13.8 µM (active). In addition, the Potency result in assay [4], in [8] and in [6] was “inactive” in each case.
Consider `c1ccc2c(c1)OCC(C1=NCCN1)O2` (centres undefined), for which the Potency result in [9], in assay [4], in assay [8] and in assay [5] was “inactive” each time. For the same molecule, the Potency in [3] is 13.8 µM (active).
As for `CC(=O)[O-].[Tl+]`, in assay [5], the Potency result was “inactive”.
As to `Oc1ccc(C(=C(Cl)Cl)c2ccc(O)cc2)cc1`, the Potency result in assay [1], in assay [2] and in assay [3] was “inactive” in each case. Further, the Potency in assay [7] was 12.6 µM (active); in [4], 5.63 µM (active); in assay [8], 39.8 µM (active); in assay [6], 11.2 µM (active).
With `CN(C)[C@@H]1C(=O)C(C(N)=O)=C(O)[C@@]2(O)C(=O)C3=C(O)c4c(O)ccc(Cl)c4[C@@](C)(O)[C@H]3C[C@@H]12`, the Potency result in assay [5] is “inactive”.
As to `O=[N+]([O-])O.O=[N+]([O-])O.[Cd]`, in assay [5], the Potency entry was “inactive”.
Turning to `COc1cccc(C(=O)CCN[C@@H](C)[C@H](O)c2ccccc2)c1`, the Potency was 21.9 µM (active) in assay [7], 27.5 µM (active) in assay [4] and 24.5 µM (active) in assay [8]. For the same molecule, in assay [5], the Potency entry was “inactive”.
For the molecule `Clc1ccc(CCC(Cn2ccnc2)Sc2c(Cl)cccc2Cl)cc1` (centres undefined), the Potency result in assay [2] is “inactive”. The Potency in assay [3] was 2.19 µM (active); in assay [7] it was 0.0347 µM (active); in assay [4] it was 0.0871 µM (active); in [8], 15.5 µM (active); in assay [5], 7.56 µM (active).
As to `FC(F)(F)c1cccc(C2=CCN(CCc3ccc4ccccc4c3)CC2)c1`, the Potency in [3] is 0.195 µM (active); in assay [5], 1.69 µM (active). For the same molecule, the Potency result in assay [7] and in assay [4] was “inactive” throughout.
As to `Clc1ccc(CO/N=C(\Cn2ccnc2)c2ccc(Cl)cc2Cl)c(Cl)c1`, in [1], the Potency result is “inactive”.
`Clc1ccc(CSC(Cn2ccnc2)c2ccc(Cl)cc2Cl)cc1` (centres undefined): the Potency entry in [2] is “inactive”.
For `ClC1=C(Cl)[C@]2(Cl)[C@H]3[C@H]([C@H]4C=C[C@H]3C4)[C@@]1(Cl)C2(Cl)Cl`, the Potency result in assay [9], in assay [3] and in assay [8] was “inactive” throughout. The results for the Potency in assay [7] and in assay [6] were 15.9 µM (active) and 1 µM (active), respectively.
Consider `O=[N+]([O-])c1cc([N+](=O)[O-])c2ccccc2c1`, for which the Potency entry in [9], in assay [5] and in [6] was “inactive” each time.
On to `c1ccc(OCC2CO2)cc1` (centres undefined), for which, in [5], the Potency entry was “inactive”.
For the molecule `N#Cc1ccccc1N`, the Potency result in [9], in assay [7], in [4], in assay [8], in assay [5] and in assay [6] was “inactive” each time. In addition, in assay [3], the Potency is 25.2 µM (active).
Regarding `CC(C)Oc1cccc(NC(=O)c2ccccc2C(F)(F)F)c1`, in assay [9], the Potency result was “inactive”. The Potency in [7] is 3.99 µM (active); in assay [4] it was 13 µM (active); in assay [8] it was 10.6 µM (active); in assay [5], 50.4 µM (active).
For the molecule `CCCCCCCCCCCCCCCC[N+](C)(C)C`, the Potency in [3] is 862 nM (active) and 1.42 µM (active) and 1.38 µM (active); in assay [7], 79.6 µM (active) and inactive; in [8] it was “inactive and 79.6 µM (active)”; in assay [5], 16.8 µM (active) and 21.9 µM (active) and 16.9 µM (active). Also, the Potency result in [4] was “inactive”.
Turning to `Clc1ccc(COC(Cn2ccnc2)c2ccc(Cl)cc2Cl)cc1` (centres undefined), the Potency result in assay [1] and in [2] was “inactive” throughout. Also, the Potency is 663 nM (active) and 224 nM (active) and 490 nM (active) in assay [3]; 1.87 µM (active) and 1.78 µM (active) and 911 nM (active) in [8].
Consider `CS(=O)(=O)c1ccc(C(=O)C2C(=O)CCCC2=O)c([N+](=O)[O-])c1`, for which the Potency entry in assay [2], in [5] and in [6] was “inactive” in each case. For the same molecule, the Potency in assay [7] was 72.3 µM (active); in [8], 50.3 µM (active).
